According to PubChem BioAssay (NCI):
About 83,000 compounds went through this panel and 20% of them were active in at least one assay; those are over-represented in the sample as a whole.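 Step 1: grow cells in 96-well plates. Step 2: add test compound at a single concentration. Step 3: incubate 48 h. Step 4: record percent growth.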 Unmarked numbers belong to inactive results. Active and inactive are the calls of the source. Rule for the calls: active = growth percent below 10; inactive = the rest.

The compounds below were run on SNB-19 CNS (assay: NCI-60 one-dose screen, 48 h (100 = growth as untreated, 0 = no growth, -100 = all killed)). Conditions: 10 µM.
Work on `Cc1ccc(C(=O)N2C/C(=C/c3ccc(F)cc3)C(=O)/C(=C/c3ccc(F)cc3)C2)cc1` yielded a growth of 97.8%. Work on `COc1cc(NC(=O)CCSc2nc3ccc(C)cc3c(=O)n2Cc2ccccc2)cc(OC)c1OC` yielded a growth of 73.3%. Compound `O=C(Nc1cccc(-n2cc(-c3ccncc3)c(-c3cc(O)cc(Cl)c3)n2)c1)Nc1ccc(Cl)c(C(F)(F)F)c1` has a growth of 44.5%. For `CCC(=O)N1C/C(=C/c2ccc(Br)cc2)C(=O)/C(=C/c2ccc(Br)cc2)C1`, the growth was -32.7% (active). In the case of `COc1cc(Cl)cc(-c2nn(-c3cccc(NC(=O)c4ccc(N5CCOCC5)c(C(F)(F)F)c4)c3)cc2-c2ccncc2)c1`, the growth is reported as 75.5%. `O=C(C[P+](c1ccccc1)(c1ccccc1)c1ccccc1)C[P+](c1ccccc1)(c1ccccc1)c1ccccc1` gave a growth of 20.3%. With `Nc1ccn(C2CC(O)C(CO)O2)c(=O)n1` (centres undefined) the growth was 99.7%. Work on `COc1ccc(Nc2nc3ccc(NC(=O)NC4CCCCC4)cc3[nH]c2=O)cc1` yielded a growth of 100%. `CC1(C)CCC(=NNC(N)=S)CC1` was tested, and the growth was 108%. In the case of `CCOC(=O)C1(CC(C)C)CCOC1=O` (centres undefined), the growth is reported as 102%. Compound `N#Cc1cc(-c2cc3ccccc3o2)oc1N` has a growth of 24.5%. `COc1ccc(-c2nc3ncccn3c2-c2nnc(-c3ccsc3C)o2)cc1` gave a growth of 68.9%. With `Oc1[nH]c2cc(Cl)ccc2c1/C=c1/ccc2c(c1)N=C(c1cc(F)cc(F)c1)N=2` the growth was 64.5%. In the case of `CCCCCCCCCCCC[n+]1ccc(C(N)=O)cc1`, the growth is reported as 18.6%. For `COc1ccc2c(c1)O/C(=C\c1ncc([N+](=O)[O-])n1C)C2=O`, the growth was 2.04% (active). `N#Cc1cccc(OCc2nc(N)nc(N)c2-c2ccc(Cl)c(Cl)c2)c1` was tested, and the growth was 47.1%. With `Cc1cs/c(=N\NC(=O)c2cc(-c3cc4ccccc4o3)nn2-c2ccccc2)n1-c1ccccc1` the growth was 92.8%. In the case of `CC1(C)OC2=C(CC1Br)C(=O)C(=O)c1ccccc12` (centres undefined), the growth is reported as -19% (active). With `Cc1occc1-c1nnc(SCC(=O)c2ccc(NC(=O)CC(C)C)cc2)o1` the growth was 95.8%. Work on `CCN(CC)CCOc1nc2ccccc2c2c1-c1ccc(OC)cc1C2=O` yielded a growth of 24.6%. `COc1ccc(Nc2ncnc3c2c(SC)nn3-c2ccccc2)cc1` showed a growth of 91.6%. Compound `O=C(CC(C(=O)c1ccccc1)N1CCOCC1)c1ccccc1` (centres undefined) has a growth of 95.6%. Work on `COc1cc(-c2cc(/C=C/C(=O)c3ccc(Cl)c(Cl)c3)[nH]n2)cc(OC)c1OC` yielded a growth of 68%. For `COc1ccc(-c2nc(-c3nc4ccc(OC)cc4[nH]3)cc3c2[nH]c2ccccc23)cc1`, the growth was 37.5%. With `O=C(O)c1ccc(P(=O)(O)O)c([N+](=O)[O-])c1` the growth was 107%. In the case of `COc1ccc2c(c1)O/C(=C\c1ccc([N+](=O)[O-])s1)C2=O`, the growth is reported as 67.3%. `COc1ccc2c(c1)sc1nc(-c3ccccc3)c(-c3cccnc3)n12` showed a growth of 103%. With `CCCCCC(=O)c1ccc(OCCCN2CCN(C(=O)OCC)CC2)cc1` the growth was 95.9%. Compound `CC(=O)n1c(-c2ccc(Cl)c(Cl)c2)cn(-c2ccc(Cl)cc2)c1=O` has a growth of 18.4%. Work on `C#Cc1ccc(-n2c(/C=C/c3ccc(O)cc3)nc3ncccc3c2=O)cc1` yielded a growth of 82%. With `c1ccc(CNc2ncnc3scc(-c4cccs4)c23)nc1` the growth was 67.2%. `O=C(Nc1ccncc1)C(=O)c1cn(S(=O)(=O)c2cccc3ccccc23)c2ccccc12` was tested, and the growth was 80.5%. `CCN(CC)Cc1cc(Nc2ccnc3cc(Cl)ccc23)ccc1OC` gave a growth of 94.1%. For `O=C1Nc2ccc(Cl)cc2/C1=C\c1c(-c2ccc(Cl)cc2)nc2sc(C3CC3)nn12`, the growth was 74.3%. Compound `Cc1cc(N(CCCNc2ccnc3cc(Cl)ccc23)Cc2ccc3c(c2)OCO3)nc(N2CCOCC2)n1` has a growth of 32.3%. With `c1ccc(CO[C@H]2CO[C@H]3[C@@H]2OC[C@H]3OCc2ccccc2)cc1` the growth was 101%. Work on `Clc1cc2c(c(CSc3nc4ccccc4n4cccc34)c1)OCOC2` yielded a growth of 107%. `CCN(CC)CCOc1nc2ccc(OC)cc2c2c1-c1ccc(OC)cc1C2=O` was tested, and the growth was 33.5%. With `CCn1cc(C(=O)O)c(=O)c2cnc(N3CCCC3)nc21` the growth was 105%.
